Laboratory results published in PubChem BioAssay AID686979 (National Center for Advancing Translational Sciences (NCATS), 2013).
“And” between values parts separate entries of the source, which are not always exact repeats. Equal values may be shown once. Among all 420,000 compounds or so, about 50,000 (12%) were called active. Inconclusive results (about 26%) are left out. Many of the other results were omitted from the sample, so actives are more common in it than they were. Values without a mark were called inactive. Calls come from the whole dose curve; as a rule, active = well fitted inhibition curve with a large enough effect; inconclusive = small, poorly fitted or top-dose-only effect; inactive = flat fitted curve, though single readings scatter.

Assay: qHTS for Inhibitors of human tyrosyl-DNA phosphodiesterase 1 (TDP1): qHTS in cells in presence of CPT; note: nearly all actives have a fitted effect of over 55% in size
Conditions: chicken DT40 Tdp1-/-;hTDP1 cells + 20 nM CPT, ATP luminescence, 48 h; series mostly up to 46.2 µM; activity change, negative = growth inhibition: at the top concentration
Method in brief: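 Cell growth measured by CellTiter-Glo luminescence after a minimum 48 h, 37 C compound exposure with 20 nM CPT in Tdp1-knockout DT40 cells stably expressing hTDP1, seeded 400/well; qHTS titration format.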
% is set by controls: 0 for no effect and ±100 for the full control effect; potency is the fitted concentration of half-maximal effect.

Row | Structure (SMILES) | activity change, negative = growth inhibition | Potency
1 | CCOC(=O)N1CCN(C(=S)Nc2ccc(C)cc2C)CC1 | -11.4% | 
2 | O=S(=O)(Nc1ncnc2sccc12)c1cccc(F)c1 | -0.046% | 
3 | CN(CC(=O)NCCc1ccc(S(N)(=O)=O)cc1)CC(=O)Nc1ccc(Cl)cc1 | 1.45% | 
4 | COC(=O)CC1=NN(c2ccccc2)C(=O)C1 | 6.54% | 
5 | CCOC(=O)N1CCN(Cc2ccc3c(c2)CN(C(=O)c2cccc(-n4cccn4)c2)CCO3)CC1 | -11.3% [at 9.04 µM] | 
6 | CCC(Cc1ccccc1)NC(=O)C1CCCCC1 (stereo unspecified) | -15.5% | 
7 | COC(=O)C1(C)CC1(c1ccccc1)c1ccccc1 (stereo unspecified) | -29.8% | 
8 | Cc1ccc(-n2c(-c3ccc(Cl)cc3)n[nH]c2=S)cc1 | -2.68% | 
9 | CCC(C)CCN1CCN=C1N(C)C (stereo unspecified) | -8.01% | 
10 | Cc1cccc(C)c1-n1c(C)cc(/C=C2\C(=O)NN(c3ccccc3)C2=O)c1C | -17.4% | 
11 | CC(C(=O)N(C)CC(=O)Nc1ccccc1C(F)(F)F)N1C(=O)c2ccccc2C1=O (stereo unspecified) | 8.73% | 
12 | Cc1ccc2nc(SCC(=O)N3CCN(c4ccccc4)CC3)nc(=O)n2c1 | -25.1% | 
13 | O=C(Nc1ccc(S(=O)(=O)Nc2nccs2)cc1)c1cccc(S(=O)(=O)N2CCOCC2)c1 | -2.77% | 
14 | O=C(Nc1nc(-c2ccc3c(c2)OCO3)cs1)c1ccncc1 |  | 14.6 µM (active)
15 | COc1ccc(NC(=O)c2nc(-n3nc(C)cc3C)ccc2Cl)cc1Cl | -23.4% | 
16 | CN1CCN(Cc2c(C(=O)N3CCc4ccccc4C3)nc3ccc(Cl)cn23)CC1 | -25.8% | 
17 | O=C(CSc1ccc2nnc(-c3ccccc3)n2n1)N1CCCc2ccccc21 | 4.03% | 
18 | CCC1OC(C2CC2)CC2=C1C(=O)OC(C)(C)O2 (stereo unspecified) | -4.59% | 
19 | CCOc1c(Br)cc(/C=C2\C(=O)N(CCC#N)N=C2C)cc1OC |  | 20.6 µM (active)
20 | Cc1ccc2[nH]c(=O)c(CN(C)S(=O)(=O)c3cccc4nonc34)cc2c1 | 0.922% | 
21 | Cc1nn(C)cc1N1C(=O)c2cccc3c(N)ccc(c23)C1=O | 2.78% | 
22 | NS(=O)(=O)c1ccc(N=Cc2ccc(Br)s2)cc1 | -6.56% | 
23 | C=CCNc1scc(-c2ccccc2)[n+]1CC=C | -12.3% | 
24 | COc1ccc(C(=O)Nc2ncc3c(n2)-c2ccccc2CC3)cc1 | -21.1% | 
25 | COc1ccc2c(c1)c(=O)c(S(=O)(=O)c1ccc(F)cc1)cn2CC(=O)Nc1ccc(C)cc1C | 12.7% | 
26 | CCCCN1CC(c2nc3ccccc3n2CCCCOc2ccc(C)cc2C)CC1=O (stereo unspecified) |  | 7.31 µM (active)

Row | Structure (SMILES) | activity change, negative = growth inhibition | Potency
27 | COC(=O)c1cn(-c2ccccc2)nc1-c1cccnc1 | -18.1% | 
28 | CC1(C(=O)NS(=O)(=O)c2ccccc2Cl)CCN1C(=O)c1cccc(F)c1 (stereo unspecified) | -8.37% | 
29 | CCCCCCSc1ccc([C@@H]2[C@@H]3C(=O)N(CC)C(=O)[C@@H]3[C@]3(C(=O)OC)CCCCN23)cc1OC |  | 20.6 µM (active)
30 | COc1ccc(NC(=O)c2cc(-c3ccc(C)cc3)on2)cc1 | 9.84% | 
31 | CC(C)c1cc(NCc2ccccn2)n2c(nc3ccccc32)c1C#N |  | 5.8 µM (active)
32 | CCOc1ccccc1NC(=O)Cn1nnc(C(=O)NCc2cccs2)c1N |  | 5.2 nM (active) and 130 nM (active)
33 | COc1ccc(CNC(=O)CN(C(=O)c2csnn2)c2cnc3ccccc3c2)cc1 | -24% | 
34 | Cc1ccc(NC(=O)c2ccco2)cc1 | 16.3% | 
35 | Cc1ccc(Cn2c(=O)n(Cc3nc(-c4ccccc4)no3)c(=O)c3cc4c(cc32)OCO4)cc1 | -3.36% | 
36 | Cc1cc(NC(=O)/C=C/C(=O)N(c2ccccc2C)C(C(=O)NC2CCCC2)c2ccc(F)cc2)no1 (stereo unspecified) |  | 20.6 µM (active)
37 | CCc1ccccc1NC(=S)Nc1cc(OC)c(NC(=O)C(C)C)cc1OC | -4.59% | 
38 | CS(=O)(=O)N1CCc2nc(-c3ccccc3)sc2C1 | 5.62% | 
39 | O=C(COC(=O)c1cc(-c2cccs2)nn1-c1ccccc1)Nc1cc([N+](=O)[O-])ccc1Cl | 8.85% | 
40 | COC(=O)c1ccc(OC)c(Cn2c(=O)n(Cc3ccccc3)c(=O)c3c2c2cc(OC)ccc2n3C)c1 | -27.3% | 
41 | O=C(c1ccc2c(=O)n(Cc3ccco3)c(=S)[nH]c2c1)N1CCCC1 | -22.9% | 
42 | CC(C)C12CN3CC(C(C)C)(CN(C1)C3c1ccc(OCc3ccccc3)cc1)C2=O (stereo unspecified) | 0.582% | 
43 | CN(CCO)C(=O)c1nc[nH]c1C(=O)N(C)Cc1ccccc1 | -26.5% | 
44 | CC(NC(=O)COC(=O)CCC(=O)c1ccc(Cl)cc1)c1ccccc1 (stereo unspecified) | -8.03% | 
45 | CC(C)n1c(O)c(N=Nc2ccccn2)c2ccccc21 | -9.09% | 
46 | COC(=O)C1CC2=C(CC(C)(C)CC2=O)N(c2ccccc2)C1=O (stereo unspecified) | -3.49% | 
47 | CCOc1ccccc1CNC(=O)C1CCCN(S(=O)(=O)c2ccc3c(ccn3C)c2)C1 (stereo unspecified) |  | 14.6 µM (active)
48 | COc1ccccc1N1CCN(C(=O)c2ccc(S(=O)(=O)N3CCCCC3)cc2)CC1 |  | 23.1 µM (active)
49 | Cc1ccc(S(=O)(=O)N2CCN(Cc3cccc(C)c3O)CC2)cc1 | 6.96% | 
50 | COc1ccc(N2CC(C(=O)NCCN3C(=O)S/C(=C\c4cccnc4)C3=O)CC2=O)c(OC)c1 (stereo unspecified) | -2.78% | 
51 | COCCCNC(=O)[C@H]1N2C(=O)c3ccccc3C2SC1(C)C (stereo partly specified) | 7.26% | 
52 | CC(=O)Nc1cc(C(=O)NCc2ccc(F)cc2Cl)ccc1Sc1ccc(Cl)cc1 |  | 20.6 µM (active)

Row | Structure (SMILES) | activity change, negative = growth inhibition | Potency
53 | CCCc1nnc(SCC(=O)Nc2ccc(C(=O)OCC)cc2)o1 |  | 23.1 µM (active)
54 | COc1ccc(C(=O)NCc2ccccc2C)cc1S(=O)(=O)NC1CCCC1 | -4.79% | 
55 | COc1cccc(CN(C)CC(=O)Nc2ccccc2C(=O)Nc2ccccc2)c1 | -27.1% | 
56 | O=C(NC1(C(F)(F)F)NC(=O)N(Cc2cccnc2)C1=O)c1ccccc1Cl (stereo unspecified) | -1.49% | 
57 | Nc1cccc(S(=O)(=O)Nc2ccc(SC(F)F)cc2)c1 | -8.22% | 
58 | CC1=C(C(=O)OCc2ccccc2)C(c2ccco2)n2ncnc2N1 (stereo unspecified) |  | 23.1 µM (active)
59 | CC(=O)c1cccc(NC(=O)c2cc(C)nn2-c2ccccc2)c1 | 2.05% | 
60 | COc1ccc(NC(=O)CCNC(=O)Cn2ccc3ccccc3c2=O)c(OC)c1 | 1.62% | 
61 | CC(NC(=O)CN(C)S(=O)(=O)c1ccc(F)cc1)C1CC2CCC1C2 (stereo unspecified) | -15.7% | 
62 | CCOc1cc(/C=C(\C#N)C(=O)Nc2ccccc2C)ccc1OCc1cc(=O)n2nc(CC)sc2n1 | -12.1% | 
63 | O=S(=O)(c1cccs1)N1CCN(Cc2ccccc2)CC1 | -12.6% | 
64 | Cc1ccc(C(=O)CN2C(=O)NC3(CCOc4ccccc43)C2=O)s1 (stereo unspecified) | -10.5% | 
65 | CC(=O)Nc1ccccc1Sc1ccc2c3c(cccc13)C(=O)N(c1ccc(C)cc1)C2=O |  | 11.6 µM (active)
66 | CC1CCN(C(=S)c2cccc(O)c2)CC1 | -12% | 
67 | COc1ccc(C(=O)COC(=O)Cn2cnc3c2c(=O)n(C)c(=O)n3C)c(OC)c1 | 11.2% | 
68 | COC(=O)c1c(NC(=O)c2ccc(Cl)c(Cl)c2)sc2c1CCCC2 | 0.169% | 
69 | C[C@H]1CN([C@@H](C)CO)C(=O)Cc2cc(NS(C)(=O)=O)ccc2O[C@@H]1CN(C)CC1CC1 | -3.44% | 
70 | COc1ccc(CNC(=O)C(=O)NCC2OCCN2C(=O)c2ccc(OC)cc2)cc1 (stereo unspecified) | 3.1% | 
71 | O=c1[nH]n(-c2ccc([N+](=O)[O-])cc2)c(=O)c2ccccc12 | -3.34% | 
72 | COc1ccc(N2CCN(Cc3ccc(Br)s3)CC2)cc1 | -11.2% | 
73 | COc1ccccc1/C=N\Nc1cc(C)nc(-n2nc(C)cc2C)n1 |  | 6.51 µM (active)
74 | CC1CC(C)(C)CC2(C1)NC(=O)N(CC(=O)Nc1nccs1)C2=O (stereo unspecified) | 1.24% | 
75 | Cc1cc2c(cc1S(=O)(=O)NCc1ccc(Cl)cc1)OCC(=O)N2 | -4.04% | 
76 | Cc1ccc(S(=O)(=O)N2CCN(C(=O)c3cc(S(=O)(=O)N4CCOCC4)ccc3F)CC2)cc1 |  | inactive
77 | O=C(OCC(=O)N1CCc2ccccc21)c1ccc([N+](=O)[O-])cc1 |  | 20.6 µM (active)
78 | O=C(COC(=O)c1ccccc1OCCOc1ccccc1)Nc1cccc(Br)c1 | -12% | 

Row | Structure (SMILES) | activity change, negative = growth inhibition | Potency
79 | COc1ccc2nc(Nc3nc(-c4ccncc4)cs3)sc2c1 | -20% | 
80 | O=C(CN(Cc1ccccc1)C(=O)CCC(=O)Nc1ccccn1)NCCc1ccccc1 | -26.5% | 
81 | Cc1c(Br)c([N+](=O)[O-])nn1C(C)C(=O)Nc1nccs1 (stereo unspecified) | -29.9% | 
82 | CN(C)C(=O)N1CCNCC1 | -3.78% | 
83 | Cc1nn(CC(=O)N2CCN(c3cccc(C(F)(F)F)c3)CC2)c(=O)c2cc3sccc3n12 | -2.5% | 
84 | CCOC(=O)N1CCc2c(sc3c2c(=O)n(Cc2ccccc2)c(=O)n3CC(=O)Nc2cccc(C)c2)C1 | -5.93% | 
85 | O=C(N/N=C\c1cccnc1)c1cc(-c2ccccc2)nc2c(Cl)cccc12 |  | 10.3 µM (active)
86 | Cc1ccc(N2C(=O)C3C4C=CC(CC4)C3C2=O)cc1Cl (stereo unspecified) | -2.58% | 
87 | CCCCc1nnc(NC(=O)CSc2nc(C)cc(=O)[nH]2)s1 | -8% | 
88 | C=C1C([C@@]2(C)C(OC(C)=O)CC(=O)O[C@@](C)(COC(C)=O)C2CC(=O)OC)C(OC=O)C(OC(=O)C(O)C(C)CC)[C@]2(C)C(c3ccoc3)CC(=O)C12O (stereo partly specified) |  | 2.59 µM (active)
89 | COc1ccc(-n2cnnc2SCC(=O)Nc2cccc(S(N)(=O)=O)c2)cc1 | -3.28% | 
90 | Cc1noc(C)c1NC(=O)Nc1ccc2c(c1)C(=O)N([C@H](C)CO)C[C@H](C)[C@@H](CN(C)S(=O)(=O)c1cn(C)cn1)O2 | -2.21% | 
91 | COc1ccccc1CNC(=O)COC(=O)c1cccs1 | -22.4% | 
92 | COc1ccc(NS(=O)(=O)c2ccc(F)cc2F)cn1 | 5.59% | 
93 | O=C(CCn1ccc([N+](=O)[O-])n1)Nc1nccs1 | 1.03% | 
94 | COc1cc2c(cc1NC(=O)COC(=O)/C=C/c1ccccc1)oc1ccccc12 |  | 20.6 µM (active)
95 | O=C(Nc1cccc(F)c1)c1cc(-c2ccco2)nc2ccccc12 | 1.56% | 
96 | CCOc1ccc(NC(=O)CCC(=O)NNC(=O)NC2CCCCC2)cc1 | -25.9% | 
97 | CC(=O)N1CCN(S(=O)(=O)c2cccc(C(=O)NC3CCC(C)CC3)c2)CC1 (stereo unspecified) | 0.375% | 
98 | COC(=O)c1ccccc1SC1CC(=O)N(c2cccc(C)c2)C1=O (stereo unspecified) |  | 9.2 µM (active)
99 | Cc1cc(-c2ccc(/C=N/n3cnnc3)o2)c([N+](=O)[O-])cc1C | -3.41% | 
100 | CCOc1cc(NS(=O)(=O)c2ccc(OC)cc2)c(OCC)cc1NC(C)=O | -0.871% | 
101 | Cc1nc(-c2ccc(F)cc2)c(CC(=O)N(C)CC(=O)Nc2c(C)cccc2C)s1 | 0.646% | 
